Data from PubChem BioAssay AID1159580 (chemical genetic matrix, 2015).
Out of some 5,500 compounds screened, about 2,000 (36%) were called active. Inconclusive results (about 18%) are left out. Rule as the data show it: active = normalized growth mostly below about 0.91 (no sharp cut-off); inconclusive = no clear call, values can overlap the other calls; inactive = mostly above about 0.92. The list shows a part of the results.

Experiment: chemical genetic growth profiling, strain panel (AID 1159580);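 also: tested at 20 µM; growth read once vehicle control cultures reached saturation at 30 °C; 1 = growth at the plate median or of vehicle wells; lower values mean less growth of the strain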
Conditions: growth OD

Measured: normalized growth

C=C1C2CC[C@H]3[C@]4(C)C[C@H](OC5OC(CO)C(OS(=O)(=O)O)C(OS(=O)(=O)O)C5OC(=O)CC(C)C)C[C@@H](C(=O)O)[C@H]4CC[C@]3(C2)[C@H]1O (some centres undefined)
inactive: S. cerevisiae deletion strains, locus YJR043C, strain POL32, hits give low values 1 | S. cerevisiae deletion strains, locus YJR075W, strain HOC1, hits give low values 1.01 | S. cerevisiae deletion strains, locus YKL009W, strain mrt4, hits give low values 0.984 | S. cerevisiae deletion strains, locus YKL068W, hits give low values 0.981 | S. cerevisiae deletion strains, locus YKL085W, strain MDH1 (second series), hits give low values 0.97 | S. cerevisiae deletion strains, locus YKL085W, strain MDH1, hits give low values 0.97 | S. cerevisiae deletion strains, locus YKL160W, strain elf1, hits give low values 0.984 | S. cerevisiae deletion strains, locus YKL190W, strain CNB1, hits give low values 1.01 | S. cerevisiae deletion strains, locus YKR001C, strain vps1, hits give low values 0.976 | S. cerevisiae deletion strains, locus YKR026C, strain gcn3, hits give low values 1.01 | S. cerevisiae deletion strains, locus YKR091W, strain srl3, hits give low values 1.01 | S. cerevisiae deletion strains, locus YLL001W, strain dnm1, hits give low values 1.03 | S. cerevisiae deletion strains, locus YLL026W, hits give low values 1.01 | S. cerevisiae deletion strains, locus YLL041C, strain sdh2, hits give low values 1.01 | S. cerevisiae deletion strains, locus YLR027C, strain aat2, hits give low values 1.01 | S. cerevisiae deletion strains, locus YLR039C, strain RIC1, hits give low values 0.99 | S. cerevisiae deletion strains, locus YLR058C, strain SHM2, hits give low values 1.01 | S. cerevisiae deletion strains, locus YLR102C, strain apc9, hits give low values 0.983 | S. cerevisiae deletion strains, locus YLR221C, strain rsa3, hits give low values 0.995 | S. cerevisiae deletion strains, locus YLR258W, strain gsy2, hits give low values 1.02 | S. cerevisiae deletion strains, locus YLR262C, strain YPT6 (second series), hits give low values 1.01 | S. cerevisiae deletion strains, locus YLR262C, strain YPT6, hits give low values 0.994 | S. cerevisiae deletion strains, locus YLR268W, strain sec22, hits give low values 0.987 | S. cerevisiae deletion strains, locus YLR320W, strain mms22, hits give low values 1.01 | S. cerevisiae deletion strains, locus YLR330W, strain CHS5, hits give low values 1.01 | S. cerevisiae deletion strains, locus YLR342W, strain FKS1 (second series), hits give low values 1.01 | S. cerevisiae deletion strains, locus YLR342W, strain FKS1, hits give low values 1.01 | S. cerevisiae deletion strains, locus YLR357W, strain rsc2, hits give low values 0.986 | S. cerevisiae deletion strains, locus YLR370C, strain arc18, hits give low values 1 | S. cerevisiae deletion strains, locus YLR371W, strain rom2, hits give low values 0.987 | S. cerevisiae deletion strains, locus YLR384C, strain iki3, hits give low values 0.991 | S. cerevisiae deletion strains, locus YLR418C, strain cdc73, hits give low values 1 | S. cerevisiae deletion strains, locus YML016C, strain PPZ1, hits give low values 1.01 | S. cerevisiae deletion strains, locus YML032C, strain rad52, hits give low values 0.984 | S. cerevisiae deletion strains, locus YML120C, strain ndi1, hits give low values 1.01 | S. cerevisiae deletion strains, locus YML124C, strain tub3, hits give low values 0.987 | S. cerevisiae deletion strains, locus YMR058W, strain fet3, hits give low values 1.01 | S. cerevisiae deletion strains, locus YMR078C, strain ctf18, hits give low values 0.982 | S. cerevisiae deletion strains, locus YMR125W, strain sto1, hits give low values 1.02 | S. cerevisiae deletion strains, locus YMR129W, hits give low values 0.992 | S. cerevisiae deletion strains, locus YMR205C, strain PFK2, hits give low values 1.03 | S. cerevisiae deletion strains, locus YMR223W, strain ubp8, hits give low values 0.977 | S. cerevisiae deletion strains, locus YMR231W, strain pep5, hits give low values 1.01 | S. cerevisiae deletion strains, locus YMR263W, strain SAP30, hits give low values 1.02 | S. cerevisiae deletion strains, locus YMR307W, strain GAS1, hits give low values 1.05 | S. cerevisiae deletion strains, locus YNL067W, strain RPL9B, hits give low values 1.02 | S. cerevisiae deletion strains, locus YNL071W, strain lat1, hits give low values 1.01 | S. cerevisiae deletion strains, locus YNL128W, strain TEP1, hits give low values 1.02 | S. cerevisiae deletion strains, locus YNL153C, strain GIM3, hits give low values 1.03 | S. cerevisiae deletion strains, locus YNL209W, strain ssb2, hits give low values 1 | S. cerevisiae deletion strains, locus YNL233W, strain BNI4, hits give low values 1.02 | S. cerevisiae deletion strains, locus YNL248C, strain rpa49, hits give low values 0.974 | S. cerevisiae deletion strains, locus YNL250W, strain rad50, hits give low values 0.972 | S. cerevisiae deletion strains, locus YNL271C, strain bni1, hits give low values 0.972 | S. cerevisiae deletion strains, locus YNL298W, strain CLA4, hits give low values 0.977 | S. cerevisiae deletion strains, locus YNL307C, strain MCK1, hits give low values 0.986 | S. cerevisiae deletion strains, locus YNL322C, strain KRE1 (second series), hits give low values 1 | S. cerevisiae deletion strains, locus YNL322C, strain KRE1, hits give low values 1.01 | S. cerevisiae deletion strains, locus YNR049C, strain mso1, hits give low values 1.01 | S. cerevisiae deletion strains, locus YNR052C, strain pop2, hits give low values 0.97 | S. cerevisiae deletion strains, locus YOL006C, strain TOP1, hits give low values 1.07 | S. cerevisiae deletion strains, locus YOL012C, strain htz1 0.954 | S. cerevisiae deletion strains, locus YOL147C, strain pex11, hits give low values 0.992 | S. cerevisiae deletion strains, locus YOR001W, strain rrp6, hits give low values 0.992 | S. cerevisiae deletion strains, locus YOR061W, strain CKA2, hits give low values 1.01 | S. cerevisiae deletion strains, locus YOR069W, strain VPS5, hits give low values 1.01 | S. cerevisiae deletion strains, locus YOR070C, strain gyp1, hits give low values 1 | S. cerevisiae deletion strains, locus YOR080W, strain dia2, hits give low values 1.02 | S. cerevisiae deletion strains, locus YOR083W, strain WHI5, hits give low values 0.976 | S. cerevisiae deletion strains, locus YOR106W, strain vam3, hits give low values 0.991 | S. cerevisiae deletion strains, locus YOR136W, strain idh2, hits give low values 0.988 | S. cerevisiae deletion strains, locus YOR144C, strain elg1, hits give low values 0.99 | S. cerevisiae deletion strains, locus YOR184W, strain ser1, hits give low values 0.958 | S. cerevisiae deletion strains, locus YOR265W, strain rbl2, hits give low values 1.01 | S. cerevisiae deletion strains, locus YOR270C, strain vph1, hits give low values 1.01 | S. cerevisiae deletion strains, locus YOR290C, strain snf2, hits give low values 0.986 | S. cerevisiae deletion strains, locus YOR316C, strain cot1, hits give low values 0.991 | S. cerevisiae deletion strains, locus YPL051W, strain arl3, hits give low values 0.995 | S. cerevisiae deletion strains, locus YPL055C, strain LGE1, hits give low values 1.05 | S. cerevisiae deletion strains, locus YPL078C, strain atp4, hits give low values 0.993 | S. cerevisiae deletion strains, locus YPL106C, strain sse1, hits give low values 1.01 | S. cerevisiae deletion strains, locus YPL240C, strain hsp82, hits give low values 1.01 | S. cerevisiae deletion strains, locus YPL241C, strain CIN2, hits give low values 1.02 | S. cerevisiae deletion strains, locus YPR119W, strain clb2, hits give low values 0.986 | S. cerevisiae deletion strains, locus YPR141C, strain kar3, hits give low values 0.969 | S. cerevisiae deletion strains, locus YPR163C, strain tif3, hits give low values 0.992 | S. cerevisiae deletion strains, locus YPR167C, strain met16, hits give low values 0.985 | S. cerevisiae deletion strains, strain wtn01, hits give low values 0.98 | S. cerevisiae strains, strain wild type, hits give low values 1.01
